Gal4-VP16 FLuc = counter-screen for ROR gamma inhibitors: Gal4-VP16 reporter; Drosophila S2 Gal4-VP16 UAS-luciferase, luminescence, 20 h; Potency, µM (series often up to 53.6 µM), without a hit: at the highest dose activity, negative = inhibition, usual class: inhibitors; 3.5% of 310,000 active; AID 2546;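 further: Gal4-VP16 expression switched on by copper sulfate through the metallothionein promoter; on the % scale 0 is the no-effect control and ±100 the full control effect; nearly all actives have a fitted effect of over 50% in size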
KB-V1 MDR tox = kills drug-selected multidrug resistant KB-V1 cells; KB-V1 MDR cells viability, CellTiter-Glo, 72 h; 3.4% of 400,000 active; Potency, µM (series often up to 46.1 µM), hits mostly cytotoxic; further: on the % scale 0 is the no-effect control and ±100 the full control effect; nearly all actives have a fitted effect of over 60% in size
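qHTS viability screen in drug-selected KB-V1 MDR cells: 72 h compound treatment at 37 degrees C, ATP luminescence end point.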
SW480 rereplic = induces DNA re-replication in SW480 colon adenocarcinoma cells | SW480 DNA re-replication, Hoechst DNA content imaging, 48 h | Potency, µM (highest dose often 46.1 µM), for the others: at the top dose re-replication activation, actives largely listed as activators | 1.8% of 340,000 active | AID 624297; further: % of control where 0% means no effect; nearly all actives have a fitted effect of over 55% in size
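Treated cells incubate 48 hr (37 C, 5% CO2), are stained 40 min with Hoechst, and nuclear fluorescence is enumerated; a rise in nuclei with high DNA signal marks re-replication.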
MCF10A rerep = DNA re-replication induction in MCF 10a cells | MCF 10A DNA re-replication, Hoechst nuclear intensity, 48 h | Potency, µM (series often up to 46.1 µM), without a hit: at the highest dose activity, positive = re-replication, most hits filed as activators | 2.9% of 350,000 active | AID 624296; further: % of control where 0% means no effect; nearly all actives have a fitted effect of over 50% in size
RORg inh = blocks mouse ROR gamma transcriptional activity | Drosophila S2 Gal4-RORgamma UAS-luciferase reporter, 20 h | Potency, µM (highest dose often 53.6 µM), without a hit: at the top dose activity change, negative = inhibition, usual class: inhibitors | 5.4% of 310,000 active; further: on the % scale 0 is the no-effect control and ±100 the full control effect; nearly all actives have a fitted effect of over 60% in size
Target sequence (P51450 whole entry, looked up, the tested form may be a part): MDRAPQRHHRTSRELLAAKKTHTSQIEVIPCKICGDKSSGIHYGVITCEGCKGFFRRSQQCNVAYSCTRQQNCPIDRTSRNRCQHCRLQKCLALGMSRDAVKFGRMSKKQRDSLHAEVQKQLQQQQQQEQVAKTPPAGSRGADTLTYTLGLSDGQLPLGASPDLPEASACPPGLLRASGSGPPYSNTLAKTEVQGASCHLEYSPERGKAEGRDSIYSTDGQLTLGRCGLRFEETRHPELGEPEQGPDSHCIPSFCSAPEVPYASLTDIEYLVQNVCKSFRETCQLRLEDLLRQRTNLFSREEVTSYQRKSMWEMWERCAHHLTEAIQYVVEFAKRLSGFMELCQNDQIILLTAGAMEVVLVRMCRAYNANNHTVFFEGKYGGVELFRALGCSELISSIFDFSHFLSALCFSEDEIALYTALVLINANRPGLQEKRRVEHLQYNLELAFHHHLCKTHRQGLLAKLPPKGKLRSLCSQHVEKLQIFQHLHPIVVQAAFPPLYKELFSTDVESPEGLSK
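Drosophila Schneider cells stably carrying a metallothionein-driven Gal4 DBD–ROR gamma fusion and a UAS-Photinus luciferase reporter were exposed to compound for 1 hr, then induced with copper sulfate (700 uM final) for 20 hr at ambient temperature before luminescence reading.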
KB-3-1 cytotox = kills parental KB-3-1 adenocarcinoma cells; AID 1347075; 1.4% of 400,000 active; KB-3-1 viability, CellTiter-Glo ATP luminescence, 72 h; Potency, µM (doses to about 46.1 µM), most hits filed as cytotoxic; further: on the % scale 0 is the no-effect control and ±100 the full control effect; nearly all actives have a fitted effect of over 60% in size
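Cytotoxicity in the drug-sensitive parental line KB-3-1 was scored as loss of CellTiter-Glo luminescence following 72 h incubation with compound. Values come from curve fitting of normalized concentration-response data.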
Numbers without * were called inactive; i = inactive; ? = inconclusive; · = no result shown; [ ] = dose if it differs, or a comment. Rows were chosen to be rich in hits. Some 10% of all compounds tested hit in one or more screens of this group. The call rests on the fitted dose curve; in most records, active means well fitted curve in the direction sought with a large enough effect; inconclusive means small, poorly fitted or top-dose-only effect, or another doubt; inactive means no such curve, though single readings can be large; an effect the other way counts as inactive or inconclusive. Potency means the concentration at half of the fitted maximal effect.

SMILES | Gal4-VP16 FLuc | KB-V1 MDR tox | SW480 rereplic | MCF10A rerep | RORg inh | KB-3-1 cytotox
CN(Cc1ccc(OC(F)F)cc1)C(=O)c1cccc(S(=O)(=O)N2CCN(Cc3ccccc3)CC2)c1 | · | ? | -68.4% | -16.4% | · | 14.6µM*
CC(=O)Cc1nsc(NC(=O)c2ccc(-c3cc(C(F)(F)F)ccc3Cl)o2)n1 | 12.3% | i | ? | 3.26µM* | -1.3% | i
C=CCc1cccc(/C=N/NC(=O)CCCNc2ccc(C)cc2)c1O | 2µM* | 23.1µM* | ? | ? | 1µM* | ?
CCOc1cc(CNCCO)cc(Br)c1OCc1ccc(Cl)cc1 | ? | ? | ? | ? | -34.9% | ?
CSCSC1=C(C#N)C(c2ccc(Cl)cc2)C(C(C)=O)=C(C)N1 (stereo unspecified) | ? | · | · | · | 14.1µM* | ·
CCCCCS(=O)(=O)CCCCCCCCCCn1c(-c2ccc(O)cc2)c(C)c2cc(O)ccc21 | 20µM* | · | · | · | ? | ·
CCOc1ccc(NC(=O)CC2C(=O)N(c3ccccc3)C(=O)N2C2CCCCC2)cc1 (stereo unspecified) | · | i | · | · | · | i
O=C(OCC(=O)N1CCOCC1)c1cc(-c2ccccc2)nc2ccccc12 | · | i | 10.0% | ? | · | i
CN(C(=O)COc1ccccc1)c1nnc(-c2cccnc2)s1 | -4.3% | i | -3.1% | -3.6% | 26.7% | i
O=C(Nc1ccc2ccccc2c1)N1CCCN(CCOc2ccccc2)CC1 | -3.1% | 14.6µM* | -20.3% | 8.5% | 2.6% | ?
C/C(CCN1CCCc2nc(C)c(C)cc21)=N\O[C@@H](C)c1cc(-c2c(C)cc(C)cc2C)no1 | 1.5%[10 µM] | · | · | · | 1.3%[10 µM] | ·
Cc1ccc2nc(/C(C#N)=C/c3cn[nH]c3-c3ccc(F)cc3)[nH]c2c1 | -29.6% | ? | ? | 13µM* | ? | ?
S=c1[nH]nc(-c2cc(-c3ccco3)[nH]n2)n1-c1ccccc1Cl | -6.1% | i | -7.5% | -2.7% | -32.0% | i
O=C(COc1ccccc1)NCC(c1ccco1)N1CCN(c2ccc(F)cc2)CC1 (stereo unspecified) | · | i | ? | -0.7% | · | i
CC(C)(C)c1ccc(C(=O)Nc2sc3c(c2C(=O)O)CCC3)cc1 | ? | ? | -3.8% | 20.6µM* | -3.8% | 3.26µM*
COc1cccc(-c2c(C(=O)N/N=C(\C)c3ccco3)nnn2-c2nonc2N)c1 | 22.8% | i | ? | ? | 4.1% | i
COc1ccc(-c2cn3nc(N4CCC(C(=O)NCc5ccccc5F)CC4)sc3n2)cc1 | · | i | · | · | · | i
CSc1ncc(Cl)c(C(=O)N(Cc2ccccc2Cl)C2CCS(=O)(=O)C2)n1 (stereo unspecified) | · | i | · | · | · | i
COc1cc(C(=O)/C=C/c2cccnc2)c([N+](=O)[O-])cc1OC | · | i | 4.9% | 23.1µM* | · | ?
COC(=O)c1ccc(C(NC(=O)c2ccco2)[C@]2(C)C[C@H]2C2CCCCC2)cc1 (stereo partly specified) | 11.6% | · | · | · | 14.1% | ·
Cc1cccc(NC(=O)CSc2nnc(C)n2Cc2ccccc2)c1 | 21.4% | i | 0.0% | -0.8% | 8.0% | i
O=C(c1csnn1)N1CCC2(CCCN(Cc3cc(C(F)(F)F)cc(C(F)(F)F)c3)C2)CC1 | -5.5% | · | · | · | 25.9% | ·
CC(C)(C)C(=O)COC(=O)c1cc(-c2cccnc2)nc2ccccc12 | 35.5µM* | i | -30.4% | ? | ? | i
COc1cccc([C@@H]2Oc3ccc(OC)cc3C(=O)[C@H]2OC(=O)N[C@H]2CCCc3ccccc32)c1 | -3.6% | · | · | · | -5.8% | ·
COc1ccc(C)cc1NC(=O)CC1NCCNC1=O (stereo unspecified) | · | i | · | · | · | i
C[C@@H]1O[C@H](O[C@@H]2C(O)[C@H](O)[C@@H](CO)O[C@H]2Oc2cc(O)c3c(=O)cc(-c4ccc(O)cc4)oc3c2)[C@H](O)[C@H](O)[C@H]1O (stereo partly specified) | -10.4% | · | · | · | 11.0% | ·
CCCCOC(=O)c1ccc(OC(=O)c2sc3ncn(Cc4ccccc4Cl)c(=O)c3c2C)cc1 | · | i | · | · | · | ?
NC(=S)N/N=C/c1coc2c(ccc3ccccc32)c1=O | 7.94µM* | 5.17µM* | 15.6% | -4.1% | 5.62µM* | 6.51µM*
O=C(Nc1ccc(NC(=O)c2ccco2)cc1)c1ccc2c(c1)OCO2 | ? | i | 2.2% | ? | 22.4µM* | i

From PubChem
